Source: PubChem (National Center for Advancing Translational Sciences (NCATS))
Hits are enriched below; roughly 19% of the tested compounds scored in any of these assays.
IL-1B inflam inh: inhibitors of inflammasome signaling (IL-1 beta secretion) | THP-1 LPS/ATP IL-1B secretion, AlphaLISA, 16 h; hits give low values | activity change, % at 57.5 µM | actives 4.7% (n = 360,000); in the data active = activity change below about -50%; inconclusive = mostly about -30% to -49%
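THP-1 cells pretreated 1 hr with compounds (up to 57.5 uM final), then stimulated with LPS (250 ng/mL final) plus ATP (1.25 mM final); secreted IL-1B measured by AlphaLISA after 16 hr, decreased signal indicating inhibition.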
HT1080NT lethal: kills 2HG-producing HT-1080-NT fibrosarcoma cells; Potency, µM (highest dose often 46.1 µM), actives largely listed as cytotoxic; actives 1.6% (n = 360,000); HT-1080-NT fibrosarcoma viability, CellTiter-Glo ATP luminescence, 48 h; AID 686970;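 also: NT is the 2HG producing partner of a matched IDH1 knockdown line; nearly all actives have a fitted effect of over 55% in size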
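Viability by CellTiter-Glo luminescence after 48 h compound exposure at 37C of HT-1080-NT cells (750/well, RPMI, 5% FBS). % activity scaled between DMSO wells and medium-only wells, then curve-fitted and categorized by curve class.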
DT40 TDP1 CPT: DT40-hTDP1 cell growth loss with CPT; chicken DT40 Tdp1-/-;hTDP1 cells + 20 nM CPT, ATP luminescence, 48 h; Potency, µM (highest dose often 46.2 µM), most hits filed as inhibitors; actives 12% (n = 420,000); AID 686979; also: nearly all actives have a fitted effect of over 55% in size
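Chicken DT40 Tdp1-/- cells stably complemented with human TDP1 were seeded at 400 cells/well in medium containing 20 nM camptothecin, exposed to pin-transferred compounds, and grown at 37 °C for at least 48 hr. Viability was read as ATP luminescence.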
HT1080 IDH1KD tx: kills HT-1080 cells with IDH1 knockdown | HT-1080 IDH1 knockdown viability, ATP luminescence, 48 h | Potency, µM (highest dose often 46.1 µM), usual class: cytotoxic | actives 2% (n = 360,000)
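Assay cells: HT-1080 with IDH1 knockdown, 750 per well, RPMI/5% FBS. Exposure: 48 h at 37 °C following 2 h pre-incubation. Read: CellTiter-Glo luminescence; fitted concentration-response, curve class assigned.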
TDP1 cell noCPT: qHTS for Inhibitors of human tyrosyl-DNA phosphodiesterase 1 (TDP1): qHTS in cells in absence of CPT; DT40 Tdp1-/- hTDP1 cells, no CPT, ATP luminescence, 48 h; actives 15% (n = 420,000); AID 686978, 2013; Potency, µM (titrated, usually from 46.2 µM), usual class: inhibitors; also: nearly all actives have a fitted effect of over 55% in size
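DT40 Tdp1-/-;hTDP1 cells, no CPT (DMSO vehicle only), 400 cells/well; compounds pin-transferred; ≥48 hr, 37 °C; CellTiter-Glo 30 min RT dark, luminescence read.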
Numbers stand for hits; ! = a repeat was not active. Unless noted, calls follow the shape of the dose curve; as a rule, active = well fitted curve in the direction sought with a large enough effect; inconclusive = small, poorly fitted or top-dose-only effect, or another doubt; inactive = no such curve, though single readings can be large; an effect the other way counts as inactive or inconclusive.

COc1ccc(OC(C)C(=O)N2CCCc3ccccc32)cc1 (stereo not drawn) was read as IL-1B inflam inh inactive, HT1080NT lethal inactive, DT40 TDP1 CPT inconclusive, HT1080 IDH1KD tx inactive and TDP1 cell noCPT inconclusive.
For COc1ccc(NS(=O)(=O)c2ccc3c(c2)OCCO3)cc1OC the results were IL-1B inflam inh inactive, HT1080NT lethal inactive, DT40 TDP1 CPT 7.3µM, HT1080 IDH1KD tx inconclusive and TDP1 cell noCPT 5.8µM.
CCN1CCc2c(OCc3ccccc3)cccc2C1=O was read as IL-1B inflam inh inconclusive, HT1080NT lethal inactive, DT40 TDP1 CPT inactive, HT1080 IDH1KD tx inactive and TDP1 cell noCPT inconclusive.
Screening COc1ccccc1-c1noc2c1C(=O)N(Cc1cn(Cc3ccccc3)nn1)CC2 returned IL-1B inflam inh inactive, HT1080NT lethal inactive, DT40 TDP1 CPT inconclusive, HT1080 IDH1KD tx inactive and TDP1 cell noCPT inconclusive.
For O=C(COC(=O)c1cc[n+]([O-])cc1)Nc1cc([N+](=O)[O-])ccc1Cl the results were IL-1B inflam inh inactive, HT1080NT lethal inactive, DT40 TDP1 CPT inactive, HT1080 IDH1KD tx inactive and TDP1 cell noCPT inactive.
For O=C(COc1ccccc1C(=O)N/N=C\c1ccc(O)c(O)c1)N/N=C/c1ccc(O)c(O)c1 the results were IL-1B inflam inh inactive, HT1080NT lethal inactive, DT40 TDP1 CPT 16µM, HT1080 IDH1KD tx inactive and TDP1 cell noCPT inconclusive.
`COc1ccc(-c2nsc(NC(=O)C(C)Oc3ccc(Cl)c(C)c3)n2)cc1` (stereo not drawn) gave DT40 TDP1 CPT 23.1µM and TDP1 cell noCPT inconclusive.
Cc1ccccc1-c1cc(C(=O)NCc2ccco2)nn1CC1CC(c2cccc([N+](=O)[O-])c2)=NO1 (stereo not drawn) was read as IL-1B inflam inh inactive, HT1080NT lethal inactive, DT40 TDP1 CPT 16µM, HT1080 IDH1KD tx inactive and TDP1 cell noCPT inconclusive.
Screening CC(C)C[C@@H](COCc1ccc(Cl)cc1)N1CCN(C(=O)c2ccc(C(F)(F)F)cc2)CCC1=O returned IL-1B inflam inh inconclusive, HT1080NT lethal inconclusive, DT40 TDP1 CPT inconclusive, HT1080 IDH1KD tx inconclusive and TDP1 cell noCPT 21µM.
For CCc1c(C)nc2nncn2c1Nc1ccc(Cl)cc1 the results were DT40 TDP1 CPT inconclusive and TDP1 cell noCPT 9.2µM.
CC(=O)Nc1cccc(NC(=O)CSc2ccc(-c3sc(-c4ccccc4)nc3C)nn2)c1 was read as DT40 TDP1 CPT 9.2µM and TDP1 cell noCPT 5.8µM.
For C/C=C/CSc1nc2c(c(=O)[nH]c(=O)n2C)n1Cc1ccc(C)cc1 the results were IL-1B inflam inh inactive, HT1080NT lethal inactive, DT40 TDP1 CPT inconclusive, HT1080 IDH1KD tx inactive and TDP1 cell noCPT inactive.
Screening Cc1ccc(CSc2nc3cccnc3n2Cc2ccc(C(=O)NCCc3ccccc3)cc2)cc1 returned DT40 TDP1 CPT inactive and TDP1 cell noCPT inactive.
Screening CCCNC(=O)c1ccc2c(c1)nc(C)n2-c1cccc(C)c1 returned IL-1B inflam inh inactive, HT1080NT lethal inactive, DT40 TDP1 CPT 16.4µM!, HT1080 IDH1KD tx inactive and TDP1 cell noCPT inconclusive.
Screening NS(=O)(=O)c1ccc(NC(=O)c2ccc(F)cc2F)c(NC(=O)c2ccc(F)cc2F)c1 returned IL-1B inflam inh inactive, HT1080NT lethal inactive, DT40 TDP1 CPT inactive, HT1080 IDH1KD tx inactive and TDP1 cell noCPT inactive.
CCc1ccccc1NS(=O)(=O)c1c(C(=O)N2CCCCCC2)c(C)n(C)c1C was read as IL-1B inflam inh inactive, HT1080NT lethal inactive, DT40 TDP1 CPT inactive, HT1080 IDH1KD tx inactive and TDP1 cell noCPT inactive.
For CC[N+](C)(C)c1ccc(/C=C/c2ccncc2)cc1 the results were DT40 TDP1 CPT 0.71µM and TDP1 cell noCPT 0.63µM.
Cc1cccc(CN2CCc3c(OCC(=O)NCc4ccco4)cccc3C2=O)c1 was read as IL-1B inflam inh inactive, HT1080NT lethal inactive, DT40 TDP1 CPT inconclusive, HT1080 IDH1KD tx inactive and TDP1 cell noCPT inconclusive.
Screening CN(c1ccc(C(=O)N2CCCCC2)cc1)S(=O)(=O)c1cccs1 returned IL-1B inflam inh inactive, HT1080NT lethal inactive, DT40 TDP1 CPT inconclusive, HT1080 IDH1KD tx inactive and TDP1 cell noCPT inconclusive.
For COc1ccc(NC(=O)NCc2ccc3c(c2)OCO3)cc1OC the results were IL-1B inflam inh inactive, HT1080NT lethal inconclusive, DT40 TDP1 CPT inactive, HT1080 IDH1KD tx inactive and TDP1 cell noCPT inactive.
Screening Clc1ncnc2scc(C3COc4ccccc4O3)c12 (stereo not drawn) returned IL-1B inflam inh -55, HT1080NT lethal inactive, DT40 TDP1 CPT inconclusive, HT1080 IDH1KD tx inactive and TDP1 cell noCPT 16µM.
For Cc1csc2c(N3CCN(C(=O)c4ccc(C(C)(C)C)cc4)CC3)ncnc12 the results were IL-1B inflam inh inactive, HT1080NT lethal 18µM, DT40 TDP1 CPT inconclusive, HT1080 IDH1KD tx inconclusive and TDP1 cell noCPT 4.1µM.
For CN(CCO)C(=O)c1cn(C2CCCN(Cc3cccc4ccccc34)C2)nn1 (stereo not drawn) the results were DT40 TDP1 CPT inactive and TDP1 cell noCPT inactive.
COc1cccc(-n2cnnn2)c1 was read as IL-1B inflam inh inactive, HT1080NT lethal inactive, DT40 TDP1 CPT inactive, HT1080 IDH1KD tx inactive and TDP1 cell noCPT inactive.
Screening CCOc1ccc(-c2[nH]ncc2-c2ccccc2)c(O)c1 returned IL-1B inflam inh inactive, HT1080NT lethal inactive, DT40 TDP1 CPT inactive, HT1080 IDH1KD tx inactive and TDP1 cell noCPT inconclusive.
Cn1c2ccccc2c2c(C(=O)N3CCN(c4ccc(F)cc4)CC3)cn(C3CCCCC3)c(=O)c21 was read as DT40 TDP1 CPT 16µM and TDP1 cell noCPT 18µM.
For O=C(Nc1nccs1)c1ccc(-c2ccccc2[N+](=O)[O-])o1 the results were IL-1B inflam inh inactive, HT1080NT lethal inactive, DT40 TDP1 CPT inconclusive, HT1080 IDH1KD tx inactive and TDP1 cell noCPT inconclusive.
Screening CCC(=O)/C=C1\Sc2ccc(OC)cc2N1CC returned IL-1B inflam inh inactive, HT1080NT lethal inactive, DT40 TDP1 CPT inconclusive, HT1080 IDH1KD tx inactive and TDP1 cell noCPT 16.4µM.
For Cc1cccc(NC(=O)C2CCCN(S(=O)(=O)c3cccs3)C2)c1C (stereo not drawn) the results were IL-1B inflam inh inactive, HT1080NT lethal inactive, DT40 TDP1 CPT inconclusive, HT1080 IDH1KD tx inactive and TDP1 cell noCPT inconclusive.
Screening OC(CN1CCCCC1)CN(c1ccccc1)c1ccccc1 (stereo not drawn) returned IL-1B inflam inh inactive, HT1080NT lethal inactive, DT40 TDP1 CPT inconclusive, HT1080 IDH1KD tx inactive and TDP1 cell noCPT 26µM.
For Cc1noc(C)c1S(=O)(=O)N(C)C[C@H]1Oc2c(NC(=O)Nc3ccc(C(F)(F)F)cc3)cccc2C(=O)N([C@H](C)CO)C[C@@H]1C the results were IL-1B inflam inh inactive, HT1080NT lethal inactive, DT40 TDP1 CPT inactive, HT1080 IDH1KD tx inconclusive and TDP1 cell noCPT 23µM.
